# Where “and” joins values, the source holds several entries; their conditions need not be identical. Equal values may be shown once. Results filed as inconclusive are left out. A number with no mark means an inactive call. Calls of active or inactive are those of the source. Calls follow the shape of the dose curve; as a rule, active = well fitted cell-killing curve with a large enough effect; inconclusive = small, poorly fitted or top-dose-only effect, or effect the other way; inactive = no such curve, though single readings can be large or run the other way.
# Assay: Viability qHTS for spleen associated tyrosine kinase inhibitor (SYKi) drug resistant MV4-11 cells (AID 1963824); also: nearly all actives have a fitted effect of over 35% in size
# Conditions: SYKi-resistant MV4-11 viability, CellTiter-Glo, 72 h; series mostly up to 45 µM
# How it was run: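 SYK inhibitor-resistant MV4-11 AML cells, 500 per well, added to predispensed compounds and incubated 72 hr at 37 C, 5% CO2. Viability measured by CellTiter-Glo luminescence after 10 min at room temperature.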
# Potency is read from the fitted curve at half-maximal effect.
Structure (SMILES),Potency,"viability, % of control"
CC(C)CC(=O)n1cc(C(N)=O)c(=O)cc1C(O)c1ccccc1 (configuration not stated),inactive,
O=C(CNC(=O)c1cccc(C(F)(F)F)c1)N[C@@H]1CCN(Cc2ccc(Cl)cc2)C1,23.1 µM (active),
O=C(C[C@@H]1C(C(=O)O)=CO[C@@H](O[C@@H]2O[C@H](CO)[C@@H](O)[C@H](O)[C@H]2O)/C1=C\CO)OCCc1ccc(O)c(O)c1,inactive,
COc1cc(F)c(F)c(Nc2ccc(I)cc2F)c1NS(=O)(=O)C1(CC(O)CO)CC1 (configuration not stated),0.58 µM (active),
COc1ccc(CN2CCN(C(c3ccc(F)cc3)c3ccc(F)cc3)CC2)c(OC)c1OC,21.1 µM (active) and 16.4 µM (active),
N#Cc1ccc(O[C@@H]2c3ccccc3C[C@H]2N2CCC[C@@H](N)C2)c(Cl)c1,16.4 µM (active),
CC1(C)C=CN2C(=O)C3=CCCN3C(=O)[C@@H]2C[C@@]12Nc1ccccc1C2=O,inactive,
C=C1C(OC2OC(CO)C(O)C(O)C2O)CC2C(C)(C)C(O)CCC2(C)C1CC/C(C)=C\COC(=O)CC(=O)O (configuration not stated),5.44 µM (active),
Cc1cccc(-c2[nH]ncc2-c2ccnc3ccccc23)n1,16.4 µM (active),
CN1C[C@@H]2c3ccccc3Oc3ccc(Cl)cc3[C@H]2C1,18.6 µM (active),
Cc1ccc(CNc2ncnc3ccc(-c4ccc(CO)o4)cc23)o1,5.17 µM (active),
O[C@@](Cc1ncc(CC2(C(F)(F)F)CC2)[nH]1)(c1ccc(-n2cccn2)cc1)C(F)(F)F,14.6 µM (active),
CC(C)C(=O)OCc1cccc(OC(=O)[C@@H]2N3C(=O)[C@@H](NC(=O)Cc4ccccc4)[C@H]3SC2(C)C)c1,7.5 µM (active),
COc1ccc(-c2csc(NC(=O)[C@H]3CCCCN3S(=O)(=O)c3ccc(C)cc3)n2)cc1,5.17 µM (active),
COC(=O)N[C@H](C(=O)N1[C@@H]2CC[C@@H](C2)[C@H]1c1nc2ccc(-c3ccc4c(c3)C(F)(F)c3cc(-c5cnc([C@@H]6CCC7(CC7)N6C(=O)[C@@H](NC(=O)OC)C(C)C)[nH]5)ccc3-4)cc2[nH]1)C(C)C,3.99 µM (active),
CC1CCC2(C(=O)O)CCC3(C)C(=CCC4C5(C)CCC(O)C(C)(CO)C5CCC43C)C2C1(C)O (configuration not stated),inactive,

Structure (SMILES),Potency,"viability, % of control"
COc1ccc(CN2CCN(C(=O)CCNC(=O)c3ccc(C(C)(C)C)cc3)CC2)cc1,9.2 µM (active),
CC(C)(O)c1ccc2c(c1)ncn2-c1cccc(-c2ccccc2C#N)c1,18.4 µM (active),
CCCCCCCCCCC(O)C1C=CC2C(=O)N(c3ccccc3)C(=O)C2N1Nc1ccc([N+](=O)[O-])cc1 (configuration not stated),11.6 µM (active),
CC(C)(CO)c1cc2cc(NC(=O)C3(c4ccc5c(c4)OC(F)(F)O5)CC3)c(F)cc2n1CC(O)CO (configuration not stated),16.4 µM (active),
COCC1OC(n2cnc3c(=O)[nH]cnc32)C(O)C1O (configuration not stated),inactive,
OC(CNCCc1c[nH]c2ccccc12)Cn1c2ccccc2c2ccccc21 (configuration not stated),5.17 µM (active),
C/C=C(\C)C(=O)O[C@@H]1[C@@H](C)[C@]2(O)[C@@H]3C=C(C)C(=O)[C@H]3CC(CO)=C[C@H]2C2C(C)(C)[C@@]21OC(=O)C(C)CC (some centres not stated),0.448 µM (active),
C=C1C(=O)OC[C@@H]1C/C=C(\C)CC1CC(C)C(=O)O1 (some centres not stated),13 µM (active),
CCCCCC1CC1CC1CC1CCCCCCCC(=O)O (configuration not stated),inactive,
COCC(=O)NC/C=C/c1ccc2ncnc(Nc3ccc(Oc4ccc(C)nc4)c(C)c3)c2c1,9.2 µM (active),
CONC(=O)c1ccccc1Nc1cc(Nc2cc(C)nn2C(C)C)ncc1Cl,13.2 µM (active),
COC(=O)[C@]1(C)CCC[C@@]2(C)C(=O)CC[C@H]3C(=O)C=C(CC[C@@H]21)C3O (some centres not stated),inactive,
O=C(c1ccccc1)c1ccc2nc(NC(=O)c3csc(C4CCN(c5ncnc6ccsc56)CC4)n3)[nH]c2c1,2.31 µM (active),
C/C=C(/C)C(=O)OC1C=C2C3C(C)C(C)C(OC(=O)C(C)C(C)O)CC3(C)CCC2(C)C2(C)CC(OC(C)=O)C3C(C)(C)C(O)C(=O)CC3(C)C12 (configuration not stated),4.32 µM (active),
CC(C)S(=O)(=O)Nc1ccc(F)c(C(=O)c2c[nH]c3ncc(-c4cccnc4)cc23)c1F,2.91 µM (active),
CC1(C)C[C@H]2C3=CCC4[C@@]5(C)CC[C@H](O[C@H]6O[C@H](C(=O)O)[C@@H](O)[C@H](O)[C@H]6O[C@H]6O[C@H](CO)[C@@H](O)[C@H](O)[C@H]6O[C@@H]6O[C@H](CO)[C@@H](O)[C@H](O)[C@H]6O)[C@](C)(CO)C5CC[C@@]4(C)[C@]3(C)CC[C@@]2(C)[C@H](O[C@@H]2OC[C@H](O)[C@H](OC3O[C@H](CO)[C@@H](O)[C@H](O)[C@H]3O)[C@H]2O)[C@@H]1O (some centres not stated),,93.8% [at 9.25 µM]
